# Source: PubChem BioAssay (NCI)
# This is part of a sample that, as a whole, favours compounds with a hit. Of some 83,000 tested, about 20% had one in any assay.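 Values shown are percent growth following 48 h exposure of cells in 96-well plates to a single concentration of compound; below 10 was considered active.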 Calls of active or inactive are those of the source.
# Tested on: NCI-H460 lung
# Assay: NCI-60 one-dose screen, 48 h (100 = growth as untreated, 0 = no growth, -100 = all killed)
# Conditions: 10 µM unless noted
row,SMILES,growth
1,c1ccc2c(c1)oc1cc3sccc3nc12,104% (inactive)
2,CC1=C(C(=O)OCC2CCN(C(=O)OC(C)(C)C)CC2)[C@H](c2cccc(C#N)c2)C2=C(CC(C)(C)CC2=O)N1,12.8% (inactive)
3,O=C(c1nc2ccccc2[nH]1)C1C(c2ccc([N+](=O)[O-])cc2)C2CC3CCCCC3N2[C@@]12C(=O)Nc1cc(Cl)ccc12 (stereo partly specified),11.2% (inactive)
4,Nc1ccn(C2O[C@H](CO)[C@@H](O)[C@H]2O)c(=O)n1 (stereo partly specified),59.8% (inactive)
5,Nc1ccc(-n2c(=O)oc3ccc(Cl)cc3c2=O)c(Cl)c1,2.28% (active)
6,CC1=C(C(=O)OCC2CCN(C(=O)OC(C)(C)C)CC2)[C@@H](c2cccc(C#N)c2)C2=C(CC(C)(C)CC2=O)N1,8.58% (active)
7,N#Cc1c(N)nc2c(c1N)C(c1ccc(F)cc1)c1ccc(N)cc1O2 (stereo unspecified),110% (inactive)
8,COc1ccc(Cn2c(Br)c3c(c2-c2cc(OC)c(OC)c(OC)c2)CCc2sc(NC(=O)c4ccc(OC)cc4)nc2-3)cc1,98% (inactive)
9,O=c1cc(NC2CCN(CCCc3ccccc3)CC2)c2cc(Cl)ccc2o1,-6.31% (active)
10,Brc1ccc(Oc2ccc(Nc3ncnc4onc(-c5ccccc5)c34)cc2)cc1,103% (inactive)
11,NNC(=O)CNC(=O)Nc1n[nH]c(=S)s1,105% (inactive)
12,COc1ccc(Cn2c(Br)c3c(c2-c2cc(OC)c(OC)c(OC)c2)CCc2sc(NC(C)=O)nc2-3)cc1,31.2% (inactive)
13,COc1ccc(/C=C2\NC(=O)NC2=O)cc1O,98.4% (inactive)
14,Cc1cc2c(c(C)c1Cl)C(=O)/C(=C/c1ccco1)O2,94.7% (inactive)
15,O=C(Nc1ccc(N2CCNCC2)cc1)c1[nH]ncc1Nc1cc(Oc2ccccc2)ncn1,-47.1% (active)
16,CS(=O)(=O)Nc1ccc(C(=O)NC(C(=O)NO)c2ccc(-c3cccc(F)c3)cc2)cc1 (stereo unspecified),89.7% (inactive)
17,CC[C@]1(O)C[C@@H]2CN(CCc3c([nH]c4ccccc34)[C@@](C(=O)OC)(c3cc4c(cc3OC)N(C)[C@H]3[C@@](O)(C(=O)OC)[C@H](OC(C)=O)[C@]5(CC)C=CCN6CC[C@]43[C@@H]65)C2)C1,4.41% (active)
18,O=C(CN1C(=O)/C(=C\c2ccc(Cl)cc2)SC1=S)Nc1ncc(Cc2ccc(Cl)cc2)s1,100% (inactive)
19,CCCCC(O)(c1ccc(Cl)cc1)C(CN1CCOCC1)c1ccc(Cl)cc1 (stereo unspecified),19.4% (inactive)

row,SMILES,growth
1,O=C(Nc1ccc(C23CC4CC(CC(c5ccccc5)(C4)C2)C3)cc1)c1cccs1,69.9% (inactive)
2,O=C(COc1cc(O)c2c(=O)cc(-c3ccccc3)oc2c1)Nc1ccccc1,61.6% (inactive)
3,COc1cc(C(=O)Nc2ccc(-c3nc4ccccc4[nH]3)cc2)cc(OC)c1OC,22.6% (inactive)
4,COC(=O)[C@@H]1CCCN1C(=O)[C@H]1CCCN1C(=O)[C@@H](Cc1c[nH]c2ccccc12)NC(=S)Nc1cc(C(F)(F)F)cc(C(F)(F)F)c1,16.2% (inactive)
5,O=C(CCc1nnc2sc(-c3ccc(Cl)cc3Cl)nn12)c1nc2ncccc2[nH]1,-66.8% (active)
6,O=Cc1cc2ccccc2nc1Nc1nccs1,61.8% (inactive)
7,O=C(CCc1nnc2sc(Cc3ccccc3Cl)nn12)c1nc2ncccc2[nH]1,97.8% (inactive)
8,NS(=O)(=O)c1ccc(CCN=C=S)cc1,56.7% (inactive)
9,CCOc1cc(Cl)c(C(C)NC(=O)c2cccc(OC)c2)cc1OCC (stereo unspecified),13.6% (inactive)
10,CN1CCN(Cc2ccc(C(=O)Nc3cncc(C#Cc4cnc5cccnn45)c3)cc2C(F)(F)F)CC1,49.2% (inactive)
11,COc1ccc2c(c1)C=C1CSCC3=Cc4cc(OC)ccc4OC13O2,6.88% (active)
12,CN1CCN(Cc2ccc(NC(=O)c3cncc(C#Cc4nc(N)nc5[nH]ncc45)c3)cc2C(F)(F)F)CC1,112% (inactive)
13,COc1cc(C(=O)O/N=C(\N)Cc2cccc3ccccc23)cc(OC)c1OC,-47.9% (active)
14,Nc1nc(-c2cnccn2)nn1-c1nc2ccccc2s1,104% (inactive)
15,COC(=O)C1=C(C)NC(C)=C(C(=O)OC)C(N2C(=O)CCC2=O)C1 (stereo unspecified),101% (inactive)
16,COc1ccc(Br)c(/C=C2\SC(=Nc3ccc(O)cc3)NC2=O)c1,102% (inactive)
17,COc1ccc(Cn2c(Br)c3c(c2Br)-c2nc(NC(=O)c4ccc(OC)cc4)sc2CC3)cc1,77.4% (inactive)
18,Nc1ncnc(N)c1NC(=O)c1ccc(OCc2ccccc2)cc1,107% (inactive)
19,CCOc1ccc(-c2nonc2NC(=O)c2cccc(C)c2)cc1OCC,55.9% (inactive)

# Tested on: HOP-92 NSCLC
# Assay: as above
# Conditions: 10 µM unless noted
row,SMILES,growth
1,c1ccc2c(c1)oc1cc3sccc3nc12,95.1% (inactive)
2,CC1=C(C(=O)OCC2CCN(C(=O)OC(C)(C)C)CC2)[C@H](c2cccc(C#N)c2)C2=C(CC(C)(C)CC2=O)N1,86.3% (inactive)
3,O=C(c1nc2ccccc2[nH]1)C1C(c2ccc([N+](=O)[O-])cc2)C2CC3CCCCC3N2[C@@]12C(=O)Nc1cc(Cl)ccc12 (stereo partly specified),20.1% (inactive)
4,Nc1ccn(C2O[C@H](CO)[C@@H](O)[C@H]2O)c(=O)n1 (stereo partly specified),73.2% (inactive)
5,Nc1ccc(-n2c(=O)oc3ccc(Cl)cc3c2=O)c(Cl)c1,-13.1% (active)
6,CC1=C(C(=O)OCC2CCN(C(=O)OC(C)(C)C)CC2)[C@@H](c2cccc(C#N)c2)C2=C(CC(C)(C)CC2=O)N1,79.9% (inactive)
7,N#Cc1c(N)nc2c(c1N)C(c1ccc(F)cc1)c1ccc(N)cc1O2 (stereo unspecified),97.2% (inactive)
8,COc1ccc(Cn2c(Br)c3c(c2-c2cc(OC)c(OC)c(OC)c2)CCc2sc(NC(=O)c4ccc(OC)cc4)nc2-3)cc1,89.1% (inactive)
9,O=c1cc(NC2CCN(CCCc3ccccc3)CC2)c2cc(Cl)ccc2o1,-26.1% (active)
10,Brc1ccc(Oc2ccc(Nc3ncnc4onc(-c5ccccc5)c34)cc2)cc1,110% (inactive)
11,NNC(=O)CNC(=O)Nc1n[nH]c(=S)s1,91.7% (inactive)
12,COc1ccc(Cn2c(Br)c3c(c2-c2cc(OC)c(OC)c(OC)c2)CCc2sc(NC(C)=O)nc2-3)cc1,65.5% (inactive)
13,COc1ccc(/C=C2\NC(=O)NC2=O)cc1O,89.2% (inactive)
14,Cc1cc2c(c(C)c1Cl)C(=O)/C(=C/c1ccco1)O2,129% (inactive)
15,O=C(Nc1ccc(N2CCNCC2)cc1)c1[nH]ncc1Nc1cc(Oc2ccccc2)ncn1,-21% (active)
16,CS(=O)(=O)Nc1ccc(C(=O)NC(C(=O)NO)c2ccc(-c3cccc(F)c3)cc2)cc1 (stereo unspecified),-8.77% (active)
17,CC[C@]1(O)C[C@@H]2CN(CCc3c([nH]c4ccccc34)[C@@](C(=O)OC)(c3cc4c(cc3OC)N(C)[C@H]3[C@@](O)(C(=O)OC)[C@H](OC(C)=O)[C@]5(CC)C=CCN6CC[C@]43[C@@H]65)C2)C1,-9.28% (active)
18,O=C(CN1C(=O)/C(=C\c2ccc(Cl)cc2)SC1=S)Nc1ncc(Cc2ccc(Cl)cc2)s1,101% (inactive)
19,CCCCC(O)(c1ccc(Cl)cc1)C(CN1CCOCC1)c1ccc(Cl)cc1 (stereo unspecified),-3.36% (active)

row,SMILES,growth
1,O=C(Nc1ccc(C23CC4CC(CC(c5ccccc5)(C4)C2)C3)cc1)c1cccs1,86.5% (inactive)
2,O=C(COc1cc(O)c2c(=O)cc(-c3ccccc3)oc2c1)Nc1ccccc1,89.9% (inactive)
3,COc1cc(C(=O)Nc2ccc(-c3nc4ccccc4[nH]3)cc2)cc(OC)c1OC,56.4% (inactive)
4,COC(=O)[C@@H]1CCCN1C(=O)[C@H]1CCCN1C(=O)[C@@H](Cc1c[nH]c2ccccc12)NC(=S)Nc1cc(C(F)(F)F)cc(C(F)(F)F)c1,80.9% (inactive)
5,O=C(CCc1nnc2sc(-c3ccc(Cl)cc3Cl)nn12)c1nc2ncccc2[nH]1,-62.1% (active)
6,O=Cc1cc2ccccc2nc1Nc1nccs1,81% (inactive)
7,O=C(CCc1nnc2sc(Cc3ccccc3Cl)nn12)c1nc2ncccc2[nH]1,78.4% (inactive)
8,NS(=O)(=O)c1ccc(CCN=C=S)cc1,23.4% (inactive)
9,CCOc1cc(Cl)c(C(C)NC(=O)c2cccc(OC)c2)cc1OCC (stereo unspecified),-46.3% (active)
10,CN1CCN(Cc2ccc(C(=O)Nc3cncc(C#Cc4cnc5cccnn45)c3)cc2C(F)(F)F)CC1,34.4% (inactive)
11,COc1ccc2c(c1)C=C1CSCC3=Cc4cc(OC)ccc4OC13O2,44.9% (inactive)
12,CN1CCN(Cc2ccc(NC(=O)c3cncc(C#Cc4nc(N)nc5[nH]ncc45)c3)cc2C(F)(F)F)CC1,77.8% (inactive)
13,COc1cc(C(=O)O/N=C(\N)Cc2cccc3ccccc23)cc(OC)c1OC,-7.36% (active)
14,Nc1nc(-c2cnccn2)nn1-c1nc2ccccc2s1,106% (inactive)
15,COC(=O)C1=C(C)NC(C)=C(C(=O)OC)C(N2C(=O)CCC2=O)C1 (stereo unspecified),101% (inactive)
16,COc1ccc(Br)c(/C=C2\SC(=Nc3ccc(O)cc3)NC2=O)c1,83.2% (inactive)
17,COc1ccc(Cn2c(Br)c3c(c2Br)-c2nc(NC(=O)c4ccc(OC)cc4)sc2CC3)cc1,50.6% (inactive)
18,Nc1ncnc(N)c1NC(=O)c1ccc(OCc2ccccc2)cc1,106% (inactive)
19,CCOc1ccc(-c2nonc2NC(=O)c2cccc(C)c2)cc1OCC,-8.71% (active)
